Data: PubChem BioAssay (NCI)
Several values for one entry are separate records, joined by “and”; a condition that tells them apart may be missing. Equal entries are not always repeated. The panel holds about 79,000 compounds, 15% with a hit somewhere; the sample as a whole holds those more often. Some structures have more than one record in an assay (separate samples or runs), and their calls can disagree. Activity calls are given as the source filed them. Cut-off read from the data, not from the text of the source: active = growth inhibition above about 70%; inactive = the rest.

Tests used:
[1] = NCI Yeast Anticancer Drug Screen. Data for the rad50 strain (AID 155);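 note: 0% = growth of vehicle-only cultures of the same strain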; conditions: S. cerevisiae rad50 strain growth inhibition, stronger effect = higher value
Summary of the method: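 Compounds were tested on a yeast strain with an engineered DNA damage repair alteration; the reported value is growth inhibition normalised to vehicle treatment.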

[2] = NCI Yeast Anticancer Drug Screen. Data for the mec2-1 strain (AID 157); conditions: S. cerevisiae mec2-1 strain, stronger effect = higher value
Summary of the method: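 Yeast mec2-1 mutant treated with compound. Readout: growth inhibition vs vehicle controls.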

[3] = NCI Yeast Anticancer Drug Screen. Data for the sgs1 mgt1 strain (AID 161);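 note: 0% = growth of cultures given vehicle only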; conditions: S. cerevisiae sgs1 mgt1 strain, stronger effect = higher value
Summary of the method: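 Mutant yeast exposed to compound; growth scored against vehicle-only wells.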

[4] = NCI Yeast Anticancer Drug Screen. Data for the cln2 rad14 strain (AID 165);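 note: 0% = growth equal to vehicle treated cultures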; conditions: S. cerevisiae cln2 rad14 strain, stronger effect = higher value
Summary of the method: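 cln2 rad14 yeast strain; compound exposure; growth inhibition read vs vehicle controls.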

[5] = NCI Yeast Anticancer Drug Screen. Data for the bub3 strain (AID 167); conditions: S. cerevisiae bub3 mutant strain, stronger effect = higher value
Summary of the method: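 Growth of a checkpoint-deficient yeast mutant is measured after compound exposure. Values represent inhibition relative to vehicle.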

[6] = NCI Yeast Anticancer Drug Screen. Data for the mlh1 rad18 strain (AID 175); conditions: S. cerevisiae mlh1 rad18 strain growth inhibition, stronger effect = higher value
Summary of the method: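 Yeast w/ defined DNA-repair lesions; compound exposure; growth vs vehicle controls → % inhibition.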

[7] = at 5.0 µM (retest, dose inferred, filed as 0.5)
[8] = at 50.0 µM (retest, dose inferred, filed as 5.0)

| SMILES | growth inhibition [1, 7] | growth inhibition [1, 8] | growth inhibition ([1]; at 50.0 µM) | growth inhibition [2, 7] | growth inhibition [2, 8] | growth inhibition ([2]; at 50.0 µM) | growth inhibition [3, 7] | growth inhibition [3, 8] | growth inhibition ([3]; at 50.0 µM) | growth inhibition [4, 7] | growth inhibition [4, 8] | growth inhibition ([4]; at 50.0 µM) | growth inhibition [5, 7] | growth inhibition [5, 8] | growth inhibition ([5]; at 50.0 µM) | growth inhibition [6, 7] | growth inhibition [6, 8] | growth inhibition ([6]; at 50.0 µM) |
| --- | --- | --- | --- | --- | --- | --- | --- | --- | --- | --- | --- | --- | --- | --- | --- | --- | --- | --- |
| Oc1cc(Cl)c(Cl)cc1Cl | 30% (inactive) | 98% (active) | 98.5% (active) and 53% (inactive) | 12% (inactive) | 99% (active) | 98.8% (active) and 98.6% (active) | 17% (inactive) | 99% (active) | 99.1% (active) and -3.1% (inactive) | 0% (inactive) | 99% (active) | 97.5% (active) and 96.4% (active) | -2% (inactive) | 99% (active) | 98.1% (active) and 97.2% (active) | 18% (inactive) | 100% (active) | 98.8% (active) and 52.5% (inactive) |
| NC(c1ccccc1)C(O)c1ccccc1 (configuration not stated) | – | – | 2.1% (inactive) [middle of 4 runs] | – | – | 3.2% (inactive) [middle of 4 runs] | – | – | 10.7% (inactive) [middle of 4 runs] | – | – | – | – | – | – | – | – | -10.7% (inactive) [middle of 4 runs] |
| S=C=Nc1cccc(Cl)c1 | -17% (inactive) | 84% (active) | 85.2% (active) | -7% (inactive) | 90% (active) | 86% (active) | – | – | – | 35% (inactive) | 65% (inactive) | 80.3% (active) | 7% (inactive) | 89% (active) | 85.2% (active) | 2% (inactive) | 89% (active) | 79.3% (active) |
| CCOC(=O)C(/N=N\c1nn[nH]n1)/N=N/c1ncn[nH]1 (configuration not stated) | -7% (inactive) | -8% (inactive) | 97.7% (active) | -28% (inactive) | -6% (inactive) | 99.5% (active) | – | – | – | -2% (inactive) | -10% (inactive) | 93.2% (active) | -6% (inactive) | -3% (inactive) | 98.8% (active) | -7% (inactive) | -5% (inactive) | 99.2% (active) |
| NC(CS)C(=O)O (configuration not stated) | – | – | -4.8% (inactive) and 31.9% (inactive) and -26% (inactive) | – | – | -7.5% (inactive) and -9.05% (inactive) and -3.1% (inactive) | – | – | -7.95% (inactive) and 28.4% (inactive) and -35.2% (inactive) | – | – | -0.4% (inactive) and 7.6% (inactive) and -1.55% (inactive) | – | – | -17.2% (inactive) and 25.6% (inactive) and -38.2% (inactive) | – | – | -8.1% (inactive) and 13.2% (inactive) and 1.75% (inactive) |
| CCC1CCCCN1CC(C(C)=O)C(c1ccccc1)c1c(O)c2ccccc2oc1=O (configuration not stated) | 13% (inactive) | 13% (inactive) | 78.2% (active) | 0% (inactive) | 0% (inactive) | 64.8% (inactive) | – | – | – | -6% (inactive) | -6% (inactive) | 72.5% (active) | 6% (inactive) | 6% (inactive) | 71.3% (active) | 7% (inactive) | 7% (inactive) | 75.3% (active) |
| CCCCCCCCCCCCCCCCCC(=O)[O][Hg][c]1ccccc1 | 33% (inactive) | 96% (active) | 90.7% (active) | 43% (inactive) | 98% (active) | 91.5% (active) | – | – | – | 99% (active) | 100% (active) | 92.3% (active) | 99% (active) | 100% (active) | 90% (active) | 34% (inactive) | 100% (active) | 90.2% (active) |
| [N-]=[N+]=NS(=O)(=O)c1cccc([N+](=O)[O-])c1 | – | – | – | -17% (inactive) | 100% (active) | 87.1% (active) | -34% (inactive) | 99% (active) | 89.1% (active) | 8% (inactive) | 99% (active) | 90.8% (active) | -24% (inactive) | 100% (active) | 90.8% (active) | -5% (inactive) | 100% (active) | 92.7% (active) |
| ClCC[N+]12CC[N+](CCCl)(CC1)C2 | 59% (inactive) | 97% (active) | – | 50% (inactive) | 98% (active) | – | 86% (active) | 99% (active) | – | 75% (active) | 98% (active) | – | 82% (active) | 98% (active) | – | 47% (inactive) | 97% (active) | – |
| O=S(=O)(O)O | – | – | – | – | – | – | – | – | – | – | – | – | – | – | – | – | – | -10.7% (inactive) and 13.2% (inactive) and -10.6% (inactive) |
| NNc1n[nH]c(=S)n1N | – | – | 7.2% (inactive) and 1.8% (inactive) and 15.1% (inactive) | – | – | -5.4% (inactive) and 0.5% (inactive) and -6.15% (inactive) | – | – | 9.8% (inactive) and -4.35% (inactive) and 4.1% (inactive) | – | – | 8.7% (inactive) and 13% (inactive) and 5.85% (inactive) | – | – | 9.3% (inactive) and 17% (inactive) and 0.45% (inactive) | – | – | 17.6% (inactive) and -1.5% (inactive) and -1.65% (inactive) |
| NN1CCCC1C(=O)O (configuration not stated) | -1% (inactive) | 2% (inactive) | 23.1% (inactive) | -2% (inactive) | -1% (inactive) | 53.1% (inactive) | 0% (inactive) | 0% (inactive) | 28.2% (inactive) | – | – | – | 4% (inactive) | -2% (inactive) | 99.3% (active) | -1% (inactive) | 2% (inactive) | 65.6% (inactive) |
| CCC(C)N1CN(c2ccccc2)C2(CCN(CC3COc4ccccc4O3)CC2)C1=O (configuration not stated) | 1% (inactive) | -7% (inactive) | -5.3% (inactive) | -5% (inactive) | 1% (inactive) | 4.4% (inactive) | 18% (inactive) | 9% (inactive) | 18.2% (inactive) | – | – | – | 9% (inactive) | 32% (inactive) | 66.7% (inactive) | -26% (inactive) | 6% (inactive) | 12.6% (inactive) |
| Cc1cc(N(CCCl)CCCl)ccc1CN1CCCN(Cc2ccc(N(CCCl)CCCl)cc2C)C1c1cccc(F)c1 | 6% (inactive) | 97% (active) | 40.8% (inactive) | -27% (inactive) | 99% (active) | 18% (inactive) | 1% (inactive) | 98% (active) | 80.5% (active) | – | – | – | 3% (inactive) | 98% (active) | 2.15% (inactive) | 8% (inactive) | 95% (active) | 76.5% (active) |
| COc1cc2c(cc1OC)C13CCN4CC5=CCOC6CC(=O)N2C1C6C5CC43 (configuration not stated) (tested in a mixture with another compound) | -6% (inactive) | -24% (inactive) | 7.15% (inactive) [middle of 6 runs] | -2% (inactive) | 1% (inactive) | – | -13% (inactive) | -8% (inactive) | – | -3% (inactive) | 2% (inactive) | – | 0% (inactive) | -2% (inactive) | -1.4% (inactive) [middle of 6 runs] | -2% (inactive) | -4% (inactive) | – |
| CC(Cc1ccccc1)N(C)Cc1ccc(-c2ccccc2)o1 (configuration not stated) | 27% (inactive) | 91% (active) | 31.2% (inactive) | – | – | – | 14% (inactive) | 94% (active) | 63.6% (inactive) | 16% (inactive) | 88% (active) | 14.6% (inactive) | 6% (inactive) | 96% (active) | 20.6% (inactive) | 12% (inactive) | 91% (active) | 81.3% (active) |
| N#CC(C#N)=Cc1ccc([N+](=O)[O-])s1 | – | – | – | -45% (inactive) | 99% (active) | 99.6% (active) | -42% (inactive) | 98% (active) | 99.2% (active) | -53% (inactive) | 98% (active) | 98.5% (active) | -66% (inactive) | 98% (active) | 99.3% (active) | -83% (inactive) | 97% (active) | 99.2% (active) |
| [Br][Sn]([CH]1CCCCC1)([CH]1CCCCC1)[CH]1CCCCC1 | 98% (active) | 99% (active) | 98.6% (active) | 100% (active) | 100% (active) | 99.1% (active) | – | – | – | 57% (inactive) | 98% (active) | 98.5% (active) | 23% (inactive) | 99% (active) | 98.5% (active) | 99% (active) | 99% (active) | 98.8% (active) |
| Cn1c2cccc(=O)c-2nc2ccccc21 | -14% (inactive) | 85% (active) | 82.5% (active) | 6% (inactive) | 62% (inactive) | 52.2% (inactive) | 1% (inactive) | 49% (inactive) | 21.3% (inactive) | – | – | – | -12% (inactive) | 56% (inactive) | 41.9% (inactive) | 9% (inactive) | 77% (active) | 60% (inactive) |
| c1ccncc1 | 17% (inactive) | 20% (inactive) | – | -2% (inactive) | 7% (inactive) | – | -4% (inactive) | 19% (inactive) | – | 0% (inactive) | -1% (inactive) | – | -3% (inactive) | 6% (inactive) | – | 8% (inactive) | 32% (inactive) | – |
| O=C1CN2C(Cl)(Cl)C2(c2ccccc2)c2cc(Cl)ccc2N1CC1CC1 (configuration not stated) | 54% (inactive) | 93% (active) | 90.3% (active) | – | – | – | 27% (inactive) | 94% (active) | 92.7% (active) | 18% (inactive) | 91% (active) | 88.3% (active) | 39% (inactive) | 93% (active) | 68.2% (inactive) | 65% (inactive) | 92% (active) | 87.3% (active) |
| N=C(N)SCc1ccccc1 | – | – | -2.55% (inactive) [middle of 5 runs] | – | – | -2.2% (inactive) [middle of 5 runs] | – | – | 7.55% (inactive) [middle of 5 runs] | – | – | – | – | – | -5.6% (inactive) [middle of 5 runs] | – | – | – |
| CCOc1ccc(/C=C/[N+](=O)[O-])cc1[N+](=O)[O-] | 11% (inactive) | 98% (active) | 95.6% (active) | 7% (inactive) | 99% (active) | 99.6% (active) | – | – | – | 16% (inactive) | 99% (active) | 99% (active) | 9% (inactive) | 99% (active) | 99.3% (active) | 12% (inactive) | 99% (active) | 99.3% (active) |
| BrCc1ccc2ncccc2c1 | 5% (inactive) | 98% (active) | 98.5% (active) | 4% (inactive) | 99% (active) | 98.9% (active) | 6% (inactive) | 98% (active) | 99% (active) | – | – | – | 3% (inactive) | 99% (active) | 99% (active) | 1% (inactive) | 99% (active) | 98.5% (active) |
| O=C(Cl)c1ccccn1 | 6% (inactive) | 98% (active) | 99.5% (active) | 7% (inactive) | 99% (active) | 99.5% (active) | 7% (inactive) | 99% (active) | 77.8% (active) | – | – | – | 4% (inactive) | 99% (active) | 99.3% (active) | 1% (inactive) | 99% (active) | 99.5% (active) |
